# Test results as given in PubChem BioAssay (NCI).
# This is part of a sample that, as a whole, favours compounds with a hit. Of some 79,000 tested, about 15% had one in any assay. Values without a mark were called inactive. Activity calls are given as the source filed them. Cut-off read from the data, not from the text of the source: active = growth inhibition above about 70%; inactive = the rest.
# How the values were obtained:
# [1] = NCI Yeast Anticancer Drug Screen. Data for the rad52 strain (AID 147);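 note: 0% = growth of vehicle-treated control cultures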; conditions: S. cerevisiae rad52 mutant growth inhibition, active compounds read high
# Outline: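 Read-out: growth inhibition versus vehicle-treated controls. Cells were a DNA repair-deficient yeast strain treated with compounds.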
# [2] = NCI Yeast Anticancer Drug Screen. Data for the wt1 strain (AID 149);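 note: 0% = growth of vehicle-treated wt1 cultures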; conditions: S. cerevisiae wt1 strain (SPY 50644) growth inhibition, active compounds read high
# Outline: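 wt1 yeast, compound-treated; % growth inhibition vs vehicle control.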
# [3] = NCI Yeast Anticancer Drug Screen. Data for the rad50EPP+ strain (AID 151);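 note: 0% = growth of vehicle-treated control cultures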; conditions: S. cerevisiae rad50 mutant strain, active compounds read high
# Outline: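 Growth inhibition read against vehicle controls in rad50EPP+ yeast, a strain altered in DNA damage repair, after compound exposure.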
# [4] = NCI Yeast Anticancer Drug Screen. Data for the mgt1 strain (AID 153); conditions: S. cerevisiae mgt1 mutant growth inhibition, active compounds read high
# Outline: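 mgt1 yeast grown with test compound; read-out is growth inhibition versus vehicle-treated cultures.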
# [5] = NCI Yeast Anticancer Drug Screen. Data for the rad50 strain (AID 155);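 note: 0% = growth of vehicle-only cultures of the same strain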; conditions: S. cerevisiae rad50 strain growth inhibition, active compounds read high
# Outline: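 Genetically altered yeast (DNA repair pathway); compound treatment; growth inhibition vs vehicle ctrl.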
# [6] = NCI Yeast Anticancer Drug Screen. Data for the mec2-1 strain (AID 157); conditions: S. cerevisiae mec2-1 strain, active compounds read high
# Outline: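 Yeast mec2-1 mutant treated with compound. Readout: growth inhibition vs vehicle controls.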
# [7] = NCI Yeast Anticancer Drug Screen. Data for the sgs1 mgt1 strain (AID 161);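 note: 0% = growth of cultures given vehicle only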; conditions: S. cerevisiae sgs1 mgt1 strain, active compounds read high
# Outline: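 Genetically altered yeast, compound exposure, growth inhibition relative to vehicle.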
# [8] = NCI Yeast Anticancer Drug Screen. Data for the cln2 rad14 strain (AID 165);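 note: 0% = growth equal to vehicle treated cultures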; conditions: S. cerevisiae cln2 rad14 strain, active compounds read high
# Outline: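 cln2 rad14 yeast strain; compound exposure; growth inhibition read vs vehicle controls.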
# [9] = NCI Yeast Anticancer Drug Screen. Data for the bub3 strain (AID 167); conditions: S. cerevisiae bub3 mutant strain, active compounds read high
# Outline: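 Yeast carrying a defined mutation is treated with each compound, and growth is compared with that of vehicle-exposed cells to give inhibition.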
# [10] = NCI Yeast Anticancer Drug Screen. Data for the wt2 strain (AID 169);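 note: 0% = growth of vehicle-treated yeast cultures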; conditions: S. cerevisiae wt2 strain growth inhibition, active compounds read high
# Outline: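 Read-out: growth inhibition versus vehicle-treated control cultures after compound exposure of the yeast strain.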
# [11] = NCI Yeast Anticancer Drug Screen. Data for the mlh1 strain (AID 171);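 note: 0% = growth of vehicle-treated control cultures of the same strain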; conditions: S. cerevisiae mlh1 strain growth inhibition, active compounds read high
# Outline: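 Read-out: growth inhibition versus vehicle controls. Strain: engineered yeast with a defined DNA repair or cell cycle defect, compound-treated.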
# [12] = NCI Yeast Anticancer Drug Screen. Data for the sgs1 strain (AID 173);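 note: 0% = growth of vehicle-only control cultures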; conditions: S. cerevisiae sgs1 mutant, active compounds read high
# Outline: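 Read-out: yeast growth inhibition relative to vehicle controls, following compound exposure of a strain with a defined DNA repair/cell cycle alteration.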
# [13] = NCI Yeast Anticancer Drug Screen. Data for the mlh1 rad18 strain (AID 175); conditions: S. cerevisiae mlh1 rad18 strain growth inhibition, active compounds read high
# Outline: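 Yeast w/ defined DNA-repair lesions; compound exposure; growth vs vehicle controls → % inhibition.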
# [14] = NCI Yeast Anticancer Drug Screen. Data for the rad18 strain (AID 177); conditions: S. cerevisiae rad18 mutant growth inhibition, active compounds read high
# Outline: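 Readout: growth inhibition vs vehicle controls. Cells: genetically altered yeast strain, DNA repair defect.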
# [15] = NCI Yeast Anticancer Drug Screen. Data for the CLN2oe strain (AID 163);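 note: 0% = growth of vehicle-only control cultures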; conditions: S. cerevisiae CLN2oe strain, active compounds read high
# Outline: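 Read-out: yeast growth inhibition, expressed relative to vehicle-only controls. The strain bears an engineered cell-cycle alteration.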
# [16] = at 5.0 µM (retest, dose inferred, filed as 0.5)
# [17] = at 50.0 µM (retest, dose inferred, filed as 5.0)
smiles,measurement,setting,value
CCOC(=S)SSSC(=S)OCC,growth inhibition,[1]; at 1.2 µM,4%
same,growth inhibition,[1]; at 3.7 µM,17%
same,growth inhibition,[1]; at 11.0 µM,70% (active)
same,growth inhibition,[1]; at 33.0 µM,97% (active)
same,growth inhibition,[1]; at 100.0 µM,99% (active)
same,growth inhibition,[2]; at 1.2 µM,-3%
same,growth inhibition,[2]; at 3.7 µM,3%
same,growth inhibition,[2]; at 11.0 µM,31%
same,growth inhibition,[2]; at 33.0 µM,88% (active)
same,growth inhibition,[2]; at 100.0 µM,99% (active)
same,growth inhibition,[3]; at 1.2 µM,18%
same,growth inhibition,[3]; at 3.7 µM,51%
same,growth inhibition,[3]; at 11.0 µM,93% (active)
same,growth inhibition,[3]; at 33.0 µM,99% (active)
same,growth inhibition,[3]; at 100.0 µM,99% (active)
same,growth inhibition,[4]; at 1.2 µM,-1%
same,growth inhibition,[4]; at 3.7 µM,6%
same,growth inhibition,[4]; at 11.0 µM,31%
same,growth inhibition,[4]; at 33.0 µM,96% (active)
same,growth inhibition,[4]; at 100.0 µM,56%
same,growth inhibition,[5]; at 1.2 µM,7%
same,growth inhibition,[5]; at 3.7 µM,19%
same,growth inhibition,[5]; [16],43%
same,growth inhibition,[5]; at 11.0 µM,76% (active)
same,growth inhibition,[5]; at 33.0 µM,99% (active)
same,growth inhibition,[5]; [17],99% (active)
same,growth inhibition,[5]; at 50.0 µM,29.6%
same,growth inhibition,[5]; at 100.0 µM,99% (active)
same,growth inhibition,[6]; at 1.2 µM,-6%
same,growth inhibition,[6]; at 3.7 µM,-5%
same,growth inhibition,[6]; [16],87% (active)
same,growth inhibition,[6]; at 11.0 µM,20%
same,growth inhibition,[6]; at 33.0 µM,91% (active)
same,growth inhibition,[6]; [17],100% (active)
same,growth inhibition,[6]; at 50.0 µM,19.4%
same,growth inhibition,[6]; at 100.0 µM,99% (active)
same,growth inhibition,[7]; [16],9%
same,growth inhibition,[7]; [17],99% (active)
same,growth inhibition,[7]; at 50.0 µM,41.2%
same,growth inhibition,[8]; [16],1%
same,growth inhibition,[8]; [17],92% (active)
same,growth inhibition,[8]; at 50.0 µM,-2.7%
same,growth inhibition,[9]; at 1.2 µM,-5%
same,growth inhibition,[9]; at 3.7 µM,-4%
same,growth inhibition,[9]; [16],-3%
same,growth inhibition,[9]; at 11.0 µM,36%
same,growth inhibition,[9]; at 33.0 µM,95% (active)
same,growth inhibition,[9]; [17],99% (active)
same,growth inhibition,[9]; at 50.0 µM,50.4%
same,growth inhibition,[9]; at 100.0 µM,99% (active)
same,growth inhibition,[10]; at 1.2 µM,-1%
same,growth inhibition,[10]; at 3.7 µM,0%
same,growth inhibition,[10]; at 11.0 µM,33%
same,growth inhibition,[10]; at 33.0 µM,95% (active)
same,growth inhibition,[10]; at 100.0 µM,99% (active)
same,growth inhibition,[11]; at 1.2 µM,3%
same,growth inhibition,[11]; at 3.7 µM,7%
same,growth inhibition,[11]; at 11.0 µM,41%
same,growth inhibition,[11]; at 33.0 µM,95% (active)
same,growth inhibition,[11]; at 100.0 µM,99% (active)
same,growth inhibition,[12]; at 1.2 µM,0%
same,growth inhibition,[12]; at 3.7 µM,9%
same,growth inhibition,[12]; at 11.0 µM,56%
same,growth inhibition,[12]; at 33.0 µM,98% (active)
same,growth inhibition,[12]; at 100.0 µM,99% (active)
same,growth inhibition,[13]; [16],55%
same,growth inhibition,[13]; [17],99% (active)
same,growth inhibition,[13]; at 50.0 µM,27.2%
same,growth inhibition,[14]; at 1.2 µM,0%
same,growth inhibition,[14]; at 3.7 µM,8%
same,growth inhibition,[14]; at 11.0 µM,56%
same,growth inhibition,[14]; at 33.0 µM,98% (active)
same,growth inhibition,[14]; at 100.0 µM,99% (active)
C1=CCN([B-](c2ccccc2)[C+]2CCCCC2)C=C1,growth inhibition,[1]; at 1.2 µM,-3%
same,growth inhibition,[1]; at 3.7 µM,-4%
same,growth inhibition,[1]; at 11.0 µM,1%
same,growth inhibition,[1]; at 33.0 µM,58%
same,growth inhibition,[1]; at 100.0 µM,98% (active)
same,growth inhibition,[2]; at 1.2 µM,-1%
same,growth inhibition,[2]; at 3.7 µM,-2%
same,growth inhibition,[2]; at 11.0 µM,1%
same,growth inhibition,[2]; at 33.0 µM,64%
same,growth inhibition,[2]; at 100.0 µM,98% (active)
same,growth inhibition,[3]; at 1.2 µM,-3%
same,growth inhibition,[3]; at 3.7 µM,-4%
same,growth inhibition,[3]; at 11.0 µM,-3%
same,growth inhibition,[3]; at 33.0 µM,2%
same,growth inhibition,[3]; at 100.0 µM,22%
same,growth inhibition,[4]; at 1.2 µM,-2%
same,growth inhibition,[4]; at 3.7 µM,-1%
same,growth inhibition,[4]; at 11.0 µM,0%
same,growth inhibition,[4]; at 33.0 µM,44%
same,growth inhibition,[4]; at 100.0 µM,99% (active)
same,growth inhibition,[5]; at 1.2 µM,-3%
same,growth inhibition,[5]; at 3.7 µM,-49%
same,growth inhibition,[5]; [16],-2%
same,growth inhibition,[5]; at 11.0 µM,16%
same,growth inhibition,[5]; at 33.0 µM,70% (active)
same,growth inhibition,[5]; [17],86% (active)
same,growth inhibition,[5]; at 50.0 µM,98.9% (active)
same,growth inhibition,[5]; at 100.0 µM,99% (active)
same,growth inhibition,[6]; at 1.2 µM,-1%
same,growth inhibition,[6]; at 3.7 µM,-2%
same,growth inhibition,[6]; [16],-4%
same,growth inhibition,[6]; at 11.0 µM,4%
same,growth inhibition,[6]; at 33.0 µM,76% (active)
same,growth inhibition,[6]; [17],96% (active)
same,growth inhibition,[6]; at 50.0 µM,98.7% (active)
same,growth inhibition,[6]; at 100.0 µM,99% (active)
same,growth inhibition,[7]; [16],-5%
same,growth inhibition,[7]; [17],92% (active)
same,growth inhibition,[7]; at 50.0 µM,99.2% (active)
same,growth inhibition,[15]; at 1.2 µM,-6%
same,growth inhibition,[15]; at 3.7 µM,-6%
same,growth inhibition,[15]; at 11.0 µM,1%
same,growth inhibition,[15]; at 33.0 µM,32%
same,growth inhibition,[15]; at 100.0 µM,95% (active)
same,growth inhibition,[8]; [16],-1%
same,growth inhibition,[8]; [17],18%
same,growth inhibition,[8]; at 50.0 µM,2.1%
same,growth inhibition,[9]; at 1.2 µM,2%
same,growth inhibition,[9]; at 3.7 µM,-1%
same,growth inhibition,[9]; [16],1%
same,growth inhibition,[9]; at 11.0 µM,4%
same,growth inhibition,[9]; at 33.0 µM,80% (active)
same,growth inhibition,[9]; [17],15%
same,growth inhibition,[9]; at 50.0 µM,-11.4%
same,growth inhibition,[9]; at 100.0 µM,97% (active)
same,growth inhibition,[10]; at 1.2 µM,-1%
same,growth inhibition,[10]; at 3.7 µM,7%
same,growth inhibition,[10]; at 11.0 µM,3%
same,growth inhibition,[10]; at 33.0 µM,94% (active)
same,growth inhibition,[10]; at 100.0 µM,98% (active)
same,growth inhibition,[11]; at 1.2 µM,-1%
same,growth inhibition,[11]; at 3.7 µM,-2%
same,growth inhibition,[11]; at 11.0 µM,-1%
same,growth inhibition,[11]; at 33.0 µM,75% (active)
same,growth inhibition,[11]; at 100.0 µM,99% (active)
same,growth inhibition,[12]; at 1.2 µM,-2%
same,growth inhibition,[12]; at 3.7 µM,-2%
same,growth inhibition,[12]; at 11.0 µM,6%
same,growth inhibition,[12]; at 33.0 µM,92% (active)
same,growth inhibition,[12]; at 100.0 µM,99% (active)
same,growth inhibition,[13]; [16],0%
same,growth inhibition,[13]; [17],96% (active)
same,growth inhibition,[13]; at 50.0 µM,96.5% (active)
